This excerpt belongs to a sample that is enriched for hits.
IDE exosite FP – exo-site inhibitors of human insulin-degrading enzyme; P14735; purified IDE, FL-6b probe fluorescence polarization; hits give low values; 17,000 tested, 6.3% active; z-score at 20 µM;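 active = z-score of -3 or lower, meaning strong loss of probe binding signal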;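 note: His-tagged human IDE residues 42-1019 made in E. coli with 30 nM FL-6b probe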
Starred values were filed as active, the others as inactive.

SMILES | IDE exosite FP
C[C@H](CO)N1C[C@H](C)[C@H](CN(C)Cc2ccc(C(=O)Nc3ccccc3N)cc2)OCc2cnnn2CCCC1=O | 0.705
COc1ccc(NC(=O)N2[C@@H]3CNC[C@H]2C3c2ccc(-c3ccccc3C)cc2)cc1 (stereo partly specified) | -4.56*
C/C=C/c1cccc(-c2nc(C(=O)NCc3ccccn3)cc3c2[C@H](CCO)N([S@@](=O)C(C)(C)C)C3)c1 | 0.486
CCS(=O)(=O)N1CCCCN2[C@H](CO)[C@@H](c3ccc(C#Cc4ccccn4)cc3)[C@@H]2C1 | -0.474
CCC(=O)N(CC)C[C@H]1[C@H](c2ccccc2)[C@@H](CO)N1C(C)=O | 0.62
O=C(NC[C@@H]1N[C@@H](CO)[C@H]1c1ccccc1)c1ccccc1F | 1.05
COc1cccc(-c2ccc([C@@H]3[C@H]4CN(S(=O)(=O)c5cccs5)CCCCN4[C@H]3CO)cc2)c1 | 4.17
O=C(c1ccc(F)cc1)N1CC(=O)N2[C@H](CO)[C@@H](c3ccc(C#CCC4CCCC4)cc3)[C@H]2C1 | -1.04
C[C@@H]1CN([C@@H](C)CO)C(=O)c2ccccc2-c2ccccc2CO[C@@H]1CN(C)S(=O)(=O)c1ccc([N+](=O)[O-])cc1 | 0.551
COc1cccc(-c2ccc([C@@H]3[C@@H](CO)N4CCCCN(C(=O)NC(C)C)C[C@@H]34)cc2)c1 | -5.97*
O=C1CN(S(=O)(=O)c2ccccc2)C[C@H]2[C@@H](c3ccc(C#CCc4ccccc4)cc3)[C@@H](CO)N12 | -2.4
Cc1cccc(-c2ccc([C@H]3[C@@H](CO)N4C(=O)CN(C(=O)c5ccc6c(c5)OCO6)C[C@@H]34)cc2)c1 | -3.1*
CNC(=O)C[C@H]1CC[C@@H]2[C@H](COc3ccc(NC(=O)c4ccccc4F)cc3C(=O)N2C)O1 | 0.446
N#C[C@@H]1[C@H](c2ccc(C3=CCCCC3)cc2)[C@H](CO)N1C(=O)CN1CCOCC1 | -0.233
Cc1ccc(-c2ccc([C@H]3[C@@H](CO)N4C(=O)CN(C(=O)Nc5ccc(F)cc5)C[C@H]34)cc2)cc1 | 1.58
CC(C)NC(=O)N1CC(=O)N2[C@H](CO)[C@@H](c3ccc(C#CCN(C)C)cc3)[C@H]2C1 | 3.54
CS(=O)(=O)N1CC(=O)N2[C@H](CO)[C@H](c3ccc(Br)cc3)[C@@H]2C1 | -0.517
O=C(c1ccccn1)N1CC(=O)N2[C@H](CO)[C@@H](c3ccc(C#CCc4ccccc4)cc3)[C@H]2C1 | -1.88
CO[C@H]1CN(C)C(=O)c2ccc(NC(=O)NC(C)C)cc2OC[C@@H](C)N(Cc2ccc(-c3ccccn3)cc2)C[C@H]1C | -0.446
O=C(Nc1cc(F)ccc1F)N1CC(=O)N2[C@H](C1)[C@H](c1ccc(-c3cccc(F)c3)cc1)[C@@H]2CO | -0.134
O=C(Nc1ccc(F)cc1)N1CC(=O)N2[C@H](CO)[C@@H](c3ccc(C#Cc4ccccc4)cc3)[C@H]2C1 | 1.41
CCS(=O)(=O)N1CC2(CN(Cc3cccc(Cl)c3)[C@@H](CO)c3c2c2ccc(OC)cc2n3C)C1 | -0.298
COC(=O)C[C@@H]1CC[C@@H]2[C@H](COc3ccc(NC(=O)Nc4cccc(C#N)c4)cc3C(=O)N2C)O1 | -0.68
O=C(C1CCC1)N1CC(=O)N2[C@H](CO)[C@H](c3ccc(C#Cc4cccc(F)c4)cc3)[C@@H]2C1 | -2.8
COc1cccc(C#Cc2ccc([C@H]3[C@@H](CO)N4C(=O)CN(C(=O)C5CC5)C[C@H]34)cc2)c1 | -9.46*
SMILES | IDE exosite FP
O=C1N[C@H](c2ccccc2)COCc2cn(nn2)CC[C@H]1Cc1ccc(C(F)(F)F)cc1 | 0.567
O=C(c1cnccn1)N1CC(=O)N2[C@H](C1)[C@@H](c1ccc(-c3ccc(F)cc3)cc1)[C@@H]2CO | 4.35
O=C(NC1CCCC1)N1CC(=O)N2[C@H](CO)[C@H](c3ccc(-c4ccc(F)cc4)cc3)[C@@H]2C1 | 3.75
O=C(c1ccccc1)N1CC(=O)N2[C@@H](CO)[C@@H](c3ccc(C#Cc4ccccc4)cc3)[C@@H]2C1 | -9.13*
O=C(Nc1ccccc1F)N1CC(=O)N2[C@H](CO)[C@@H](c3ccc(-c4ccccc4)cc3)[C@@H]2C1 | -6.04*
O=C(CCN1CCCCC1)N[C@H]1CC[C@H](CC(=O)N2CCC(Cc3ccccc3)CC2)O[C@@H]1CO | 1.29
CCC(=O)N[C@@H]1CC[C@H](CC(=O)NCc2ccccc2F)O[C@@H]1CO | 0.952
O=C(CC(F)(F)F)N1C[C@H]2[C@@H](c3ccccc31)[C@H](CO)N2Cc1cccnc1 | 3.45
Cc1cccc(-c2ccc(C3[C@@H]4CN(C(=O)Nc5ccccc5)C[C@H]3N4)cc2)c1 (stereo partly specified) | -4.3*
Cc1ccc(S(=O)(=O)N[C@H]2CC[C@@H](CC(=O)NCc3ccncn3)O[C@H]2CO)cc1 | 0.297
CCCC(=O)N1CC2(CN(Cc3nccs3)C2)c2c([nH]c3cc(OC)ccc23)[C@@H]1CO | -0.217
C[C@H]1CN([C@@H](C)CO)C(=O)c2c(c3ccccc3n2C)-c2ccccc2CO[C@H]1CN(C)S(=O)(=O)c1ccccc1C#N | -0.184
O=C1C[C@@H](c2ccccc2)C(=O)N[C@@H](c2ccccc2)C/C=C\C[C@@H](c2ccccc2)N1 | -0.219
O=C(Cc1ccccn1)N1CC(=O)N2[C@H](CO)[C@H](c3ccc(C#CC4CC4)cc3)[C@@H]2C1 | 3.41
Cc1ccc(-c2ccc([C@@H]3[C@@H](CO)N4C(=O)CN(C(=O)CN5CCOCC5)C[C@H]34)cc2)cc1 | -2.26
COCC#Cc1ccc([C@H]2[C@H](CO)N3C(=O)CN(C(=O)c4cccnc4)C[C@@H]23)cc1 | 5.42
COc1ccc2c3c(n(C)c2c1)[C@H](CO)NCC31CN(Cc2ccc(-c3ccccn3)cc2)C1 | -0.867
COc1ccc(C#Cc2ccc([C@H]3[C@H]4CN(C(=O)c5ccc(F)cc5)CC(=O)N4[C@H]3CO)cc2)cc1 | 0.983
Cn1cnc(S(=O)(=O)N2CCCCN3[C@H](CO)[C@@H](c4ccc(-c5cccc(F)c5)cc4)[C@H]3C2)c1 | 0.0352
C/C=C/c1ccc([C@@H]2[C@H](CO)N[C@H]2CNC(=O)c2ccccc2F)cc1 | -0.0924
O=C(N[C@@H]1C=C[C@@H](CC(=O)N2CCC(Cc3ccccc3)CC2)O[C@@H]1CO)c1cnccn1 | 1.13
COc1cccc(-c2ccc([C@@H]3[C@@H](CO)N4CCCCN(C(=O)NC(C)C)C[C@H]34)cc2)c1 | -6.62*
N#C[C@@H]1[C@@H](c2ccc(C#Cc3ccccc3F)cc2)[C@@H](CO)N1C(=O)C1CCC1 | 1.58
CCCNC(=O)C[C@@H]1CC[C@@H]2[C@H](COC[C@H](O)CN2Cc2ccncc2)O1 | 0.271
CC(=O)N1CCCCN2[C@H](CO)[C@@H](c3ccc(-c4cccc(C)c4)cc3)[C@H]2C1 | -5.65*
O=C(CN1CCOCC1)N1CCCCN2[C@H](CO)[C@@H](c3ccc(C#Cc4ccccc4F)cc3)[C@H]2C1 | -3.9*
O=C(c1ccccn1)N1CC(=O)N2[C@H](CO)[C@@H](c3ccc(C#Cc4ccccc4)cc3)[C@@H]2C1 | -7.27*
C[C@H](CO)N1C[C@H](C)[C@@H](CN(C)S(=O)(=O)c2cn(C)cn2)OCc2ccccc2-c2ccccc2C1=O | 0.139
O=C(NCc1cc(F)cc(F)c1)[C@@H]1[C@@H](CO)[C@@H]2Cn3c(cccc3=O)[C@H]1N2C(=O)c1cnccn1 | -0.64
Cc1cccc(-c2ccc([C@H]3[C@@H](CO)N4CCCCN(S(=O)(=O)c5ccccc5C)C[C@H]34)cc2)c1 | -0.559
